Data: PubChem BioAssay AID2662 (National Center for Advancing Translational Sciences (NCATS), 2010)
Screen size: about 290,000 compounds; about 110 (0.038%) were called active. Inconclusive results (about 3%) are left out. Calls follow the shape of the dose curve; as a rule, active = well fitted inhibition curve with a large enough effect in the polarisation, with a control signal flat (not every such curve was filed as active); inconclusive = small, poorly fitted or top-dose-only effect, or effect the other way, or a change in a side signal; inactive = no such curve, though single readings can be large or run the other way; the % refers to the polarisation. The full list was thinned out, with actives kept by preference.

target: Histone-lysine N-methyltransferase 2A (Homo sapiens) (UniProt Q03164); experiment: qHTS Fluorescence Polarization Assay for Inhibitors of MLL CXXC domain - DNA interaction; details: MLL-CXXC / FITC-HOXA9 DNA fluorescence polarization; series mostly up to 115 µM; activity change, negative = inhibition: at the top concentration
Sequence (Q03164 whole entry, looked up, the tested form may be a part): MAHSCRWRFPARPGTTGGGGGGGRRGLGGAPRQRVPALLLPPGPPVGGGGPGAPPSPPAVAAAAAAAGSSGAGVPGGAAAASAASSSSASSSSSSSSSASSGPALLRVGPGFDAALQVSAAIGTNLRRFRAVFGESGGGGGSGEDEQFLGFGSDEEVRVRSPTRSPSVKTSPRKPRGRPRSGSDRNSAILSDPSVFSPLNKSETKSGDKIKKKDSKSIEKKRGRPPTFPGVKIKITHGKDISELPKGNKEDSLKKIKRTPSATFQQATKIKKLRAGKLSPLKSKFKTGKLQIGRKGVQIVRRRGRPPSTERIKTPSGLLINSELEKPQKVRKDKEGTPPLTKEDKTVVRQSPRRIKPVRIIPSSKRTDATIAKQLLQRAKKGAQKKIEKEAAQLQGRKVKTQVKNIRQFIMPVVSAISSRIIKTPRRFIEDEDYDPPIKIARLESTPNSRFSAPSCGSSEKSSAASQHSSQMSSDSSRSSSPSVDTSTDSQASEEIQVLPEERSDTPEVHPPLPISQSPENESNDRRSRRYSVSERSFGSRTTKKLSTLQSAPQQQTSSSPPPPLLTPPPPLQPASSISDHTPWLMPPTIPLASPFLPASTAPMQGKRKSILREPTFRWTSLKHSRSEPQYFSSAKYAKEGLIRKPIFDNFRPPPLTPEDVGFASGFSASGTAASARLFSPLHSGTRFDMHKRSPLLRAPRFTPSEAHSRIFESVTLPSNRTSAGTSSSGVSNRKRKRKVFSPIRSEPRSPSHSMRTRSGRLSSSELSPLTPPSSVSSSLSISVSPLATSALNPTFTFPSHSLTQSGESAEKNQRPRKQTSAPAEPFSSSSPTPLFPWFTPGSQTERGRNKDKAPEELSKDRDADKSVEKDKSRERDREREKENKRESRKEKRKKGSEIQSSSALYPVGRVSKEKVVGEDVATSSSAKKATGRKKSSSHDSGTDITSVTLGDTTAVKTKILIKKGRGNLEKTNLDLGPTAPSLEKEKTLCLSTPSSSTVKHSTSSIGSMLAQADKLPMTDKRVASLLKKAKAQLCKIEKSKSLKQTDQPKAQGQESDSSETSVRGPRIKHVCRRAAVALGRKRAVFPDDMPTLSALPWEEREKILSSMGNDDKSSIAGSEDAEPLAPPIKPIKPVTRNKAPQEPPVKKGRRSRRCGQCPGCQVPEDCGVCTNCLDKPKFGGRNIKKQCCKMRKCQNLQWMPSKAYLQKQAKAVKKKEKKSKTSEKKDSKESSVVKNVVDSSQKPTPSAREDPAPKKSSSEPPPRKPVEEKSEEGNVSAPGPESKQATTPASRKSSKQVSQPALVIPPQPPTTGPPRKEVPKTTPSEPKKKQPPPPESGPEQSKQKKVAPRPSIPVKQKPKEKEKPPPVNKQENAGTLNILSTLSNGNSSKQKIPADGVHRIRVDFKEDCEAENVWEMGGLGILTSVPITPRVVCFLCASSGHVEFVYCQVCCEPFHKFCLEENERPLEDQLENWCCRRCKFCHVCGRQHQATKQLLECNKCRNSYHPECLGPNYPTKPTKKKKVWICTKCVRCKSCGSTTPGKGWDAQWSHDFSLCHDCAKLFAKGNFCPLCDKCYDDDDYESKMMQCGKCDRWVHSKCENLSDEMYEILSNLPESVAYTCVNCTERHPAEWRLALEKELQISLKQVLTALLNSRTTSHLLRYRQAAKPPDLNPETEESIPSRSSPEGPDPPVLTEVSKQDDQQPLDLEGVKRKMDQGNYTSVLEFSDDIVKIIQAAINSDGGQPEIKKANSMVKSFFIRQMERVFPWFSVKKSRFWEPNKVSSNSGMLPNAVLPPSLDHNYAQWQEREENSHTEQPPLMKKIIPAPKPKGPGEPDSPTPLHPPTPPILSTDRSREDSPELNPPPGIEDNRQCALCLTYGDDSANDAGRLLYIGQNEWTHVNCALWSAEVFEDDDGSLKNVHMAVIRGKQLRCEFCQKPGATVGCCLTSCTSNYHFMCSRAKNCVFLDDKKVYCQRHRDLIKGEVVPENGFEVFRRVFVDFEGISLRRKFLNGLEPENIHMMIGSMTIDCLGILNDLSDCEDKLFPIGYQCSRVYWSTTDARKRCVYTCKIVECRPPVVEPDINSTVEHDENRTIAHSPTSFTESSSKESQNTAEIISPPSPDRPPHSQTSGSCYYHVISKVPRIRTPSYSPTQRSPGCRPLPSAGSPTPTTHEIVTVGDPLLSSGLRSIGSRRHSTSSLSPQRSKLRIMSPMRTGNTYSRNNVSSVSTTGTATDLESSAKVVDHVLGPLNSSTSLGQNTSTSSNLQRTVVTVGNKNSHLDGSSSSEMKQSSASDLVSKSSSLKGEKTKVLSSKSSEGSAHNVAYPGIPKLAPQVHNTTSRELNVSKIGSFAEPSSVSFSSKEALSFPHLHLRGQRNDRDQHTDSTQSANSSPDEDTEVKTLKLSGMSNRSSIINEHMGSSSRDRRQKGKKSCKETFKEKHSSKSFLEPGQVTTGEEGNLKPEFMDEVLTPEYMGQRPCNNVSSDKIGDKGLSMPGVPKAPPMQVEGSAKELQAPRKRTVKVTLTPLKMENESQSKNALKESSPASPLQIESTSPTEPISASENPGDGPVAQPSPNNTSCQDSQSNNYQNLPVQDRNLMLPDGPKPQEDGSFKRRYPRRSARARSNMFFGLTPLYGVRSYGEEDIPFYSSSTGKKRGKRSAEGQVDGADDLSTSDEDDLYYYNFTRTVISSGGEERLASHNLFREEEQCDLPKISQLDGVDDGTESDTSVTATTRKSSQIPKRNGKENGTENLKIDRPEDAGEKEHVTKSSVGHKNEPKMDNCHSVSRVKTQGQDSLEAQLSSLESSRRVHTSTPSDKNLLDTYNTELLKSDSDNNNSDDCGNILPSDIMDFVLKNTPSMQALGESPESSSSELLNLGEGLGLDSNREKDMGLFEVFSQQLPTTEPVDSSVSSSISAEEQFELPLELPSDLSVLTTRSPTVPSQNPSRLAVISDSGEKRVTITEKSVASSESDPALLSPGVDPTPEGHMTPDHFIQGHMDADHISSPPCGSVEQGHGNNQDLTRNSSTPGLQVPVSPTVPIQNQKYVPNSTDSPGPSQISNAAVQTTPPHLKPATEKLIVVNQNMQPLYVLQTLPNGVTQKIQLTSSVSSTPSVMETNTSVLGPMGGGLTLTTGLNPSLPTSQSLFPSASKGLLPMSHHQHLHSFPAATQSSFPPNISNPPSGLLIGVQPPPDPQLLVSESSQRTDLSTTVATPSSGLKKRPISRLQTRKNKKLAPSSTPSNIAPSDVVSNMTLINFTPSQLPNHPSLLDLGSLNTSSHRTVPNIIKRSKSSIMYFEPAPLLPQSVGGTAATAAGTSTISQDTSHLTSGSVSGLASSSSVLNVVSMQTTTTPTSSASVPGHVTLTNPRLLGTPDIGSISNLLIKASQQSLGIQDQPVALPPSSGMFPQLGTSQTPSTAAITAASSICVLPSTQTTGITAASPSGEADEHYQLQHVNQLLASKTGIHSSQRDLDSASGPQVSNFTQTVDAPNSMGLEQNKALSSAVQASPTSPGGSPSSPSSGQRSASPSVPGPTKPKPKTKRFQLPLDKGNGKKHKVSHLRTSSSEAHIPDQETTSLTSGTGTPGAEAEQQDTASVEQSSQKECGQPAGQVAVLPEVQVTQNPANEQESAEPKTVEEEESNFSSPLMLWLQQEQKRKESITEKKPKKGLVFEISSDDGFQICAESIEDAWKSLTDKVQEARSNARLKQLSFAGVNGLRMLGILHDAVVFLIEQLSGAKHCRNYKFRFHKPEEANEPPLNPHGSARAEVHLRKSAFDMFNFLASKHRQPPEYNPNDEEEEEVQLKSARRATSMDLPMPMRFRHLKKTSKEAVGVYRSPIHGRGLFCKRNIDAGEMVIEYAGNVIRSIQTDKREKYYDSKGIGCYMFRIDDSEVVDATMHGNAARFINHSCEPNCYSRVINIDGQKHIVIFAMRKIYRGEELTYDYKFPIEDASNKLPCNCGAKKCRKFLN
Description: NIH Chemical Genomics Center [NCGC] NIH Molecular Libraries Probe Production centers Network [MLPCN] MLPCN Grant: DA027717-01A1 Assay Submitter (PI): John Bushweller NCGC Assay Overview: The MLL (Mixed Lineage Luekemia) gene is involved in chromosomal translocation that results in either acute lymphoid leukemia (ALL) or acute myeloid leukemia (AML). Chromasomal translocation of MLL gene is responsible for the fusion of N-terminal MLL to more than 60 different partner genes in frame. Many of the MLL partner genes contain transcription activation domains or function as transcriptional activators. Despite the heterogeneity of fusion partners, the N-terminus of MLL fusion proteins always consists of the N-terminal menin binding motif and the CXXC domain. The MLL-CXXC domain specifically recognizes unmethylated CpG sequences of the HOX-A gene. Disruption of the MLL-CXXC and HOX-A gene interaction leads to down regulation of HOX-A gene expression and may potentially reverse leukemogenesis. We have miniaturized and optimized an in-vitro assay to screen for inhibitors of the MLL-CXXC domain and HOX-A DNA interaction, which could have utility in MLL fusion leukemias.
The affinity purified MLL-CXXC domain, unlabeled HOX-A9 DNA strand, fluorescein (FLSN) labeled HOX-A9 DNA strand were kindly supplied by the laboratory of Dr. John Bushweller, University of Virginia. All reagents were stored in single use aliquots at -80C. Assay Reagents: Assay buffer: 50 mM TRIS-HCl pH 7.5, 50 mM NaCl, 1 mM DTT. Add 0.05% BSA prior to reaction setup. Assay Procedure: 1.Dispense 1 ul of a 7 uM MLL-CXXC solution prepared in assay buffer into column 1-48. 2.Transfer 23 nl of compounds and unlabeled HOX-A9 per well. 3.Incubate for 5 minutes at ambient. 4.Dispense 1ul of a 50 nM FLSN-HOX-A9 solution prepared in assay buffer into columns 1-48 5.Centrifuge for 30 seconds at 1000 RPM. 6.Incubate for 30 minutes at ambient. 7.Read using the Envision reader fluorescent polarization protocol.
Potency is read from the fitted curve at half-maximal effect.

SMILES | activity change, negative = inhibition | Potency
CCOC(=O)C1CCN(S(=O)(=O)c2ccc3c(c2)N(C)C(=O)CC(=O)N3C)CC1 | 10.6% (inactive) | 
O=C(COc1ccc(Cl)cc1Cl)N/N=C/c1ccccn1 | 24% (inactive) | 
S=C(Nc1ccc(Cl)cc1Cl)N1CCCC1 | 8.17% (inactive) | 
COc1ccccc1OCC(=O)Nc1c2c(nn1-c1ccc(F)cc1)CS(=O)(=O)C2 | -15.3% (inactive) | 
CN(C(=O)c1ccccc1)c1nccnc1C#N | -18.4% (inactive) | 
CCCOc1ccc(-c2c(C(=O)N/N=C/c3ccco3)nnn2-c2nonc2N)cc1 | 1.47% (inactive) | 
COc1ccc(-c2cc(=O)oc3cc(OC(C)C(=O)Nc4ccc(CN5CCOCC5)cc4)ccc23)cc1 (centres undefined) | 16.7% (inactive) | 
O=C(Nc1ncc([N+](=O)[O-])s1)C1COc2ccccc2O1 (centres undefined) | 7.99% (inactive) | 
Cc1ccc(NS(=O)(=O)c2c(C)[nH]c(C)c2C(=O)N2CCCCC2)c(C)c1 | 1.83% (inactive) | 
O=C(O)C(c1ccccc1)N1C(=O)/C(=C\c2ccc(-c3cccc(Cl)c3)o2)SC1=S (centres undefined) | 49.4% (inactive) | 
COc1cc(C)c(C)cc1S(=O)(=O)N1CCCc2ccccc21 | 1.1% (inactive) | 
COC(=O)c1ccc(CNC(=O)C2CCC(=O)N(Cc3cccc(F)c3)C2)cc1 (centres undefined) | 4.84% (inactive) | 
CC(=O)N[C@@H](C)C(=O)N1CCC(n2nccc2NC(=O)CCCc2ccccc2)CC1 | 4.89% (inactive) | 
Cc1ccc(NC(=O)NC(=O)c2ccccc2)cc1F | 15.1% (inactive) | 
O=C(O)c1ccc(S(=O)(=O)N2CCOCC2)o1 | 1.09% (inactive) | 
Cc1cnc(C(=O)Oc2cccc(Cl)c2Cl)cn1 | -0.91% (inactive) | 
COc1ccc(C(=O)Nc2ccc(C(=O)NCC3CCCO3)cc2)c(OC)c1OC (centres undefined) | -5.91% (inactive) | 
Cc1cc(C)cc(OCC(=O)Nc2cc(NC(=O)COc3cc(C)cc(C)c3)cc(C(=O)O)c2)c1 | -18.7% (inactive) | 
O=C(Nc1cccc(-n2cnnn2)c1)c1cccnc1 | 2.3% (inactive) | 
CCCCc1nc2cc(C(=O)NCCc3cnn(C)c3)ccc2o1 | 8.7% (inactive) | 
Cc1cc(C)c2nc(N3CCC(C(=O)NCCN4CCOCC4)CC3)sc2c1 | -5.32% (inactive) | 
CCc1ccccc1NC(=S)Nc1cc(OC)c(NC(=O)C(C)C)cc1OC | 3.05% (inactive) | 
O=C(c1cccc(Br)c1)N1CCN(C2=NS(=O)(=O)c3ccccc32)CC1 | 0.198% (inactive) | 
NNC(=O)CSc1nnc(-c2ccccc2)n1-c1ccccc1 | 6.34% (inactive) | 
C#CCOc1ccc(/C=C2/C(=O)NN(c3ccccc3)C2=O)cc1OC | 3.2% (inactive) | 

SMILES | activity change, negative = inhibition | Potency
CCN1C(=S)N[C@@H](CCc2ccccc2)[C@H](C(=O)OC)[C@H]1C |  | inactive
Cc1ccc(-c2csc(N3CCN(c4cc5c(cc4Cl)nc(-c4ccncc4)n5CCOCCO)CC3)n2)cc1 | 17.7% (inactive) | 
C=C1C(=CC=C2CCC[C@@]3(C)[C@@H]2CC[C@H]3[C@H](C)CCCC(C)C)C[C@@H](O)C[C@@H]1O | -2.06% (inactive) | 
CCOC(=O)c1c(C)[nH]c(C(=O)NCCN2CCOCC2)c1C | 6.14% (inactive) | 
CCOc1ccc2nc(N(CCCN(C)C)C(=O)c3ccc(C(=O)c4ccccc4)cc3)sc2c1 | 5.3% (inactive) | 
CC(=O)NC(Cc1c[nH]c2ccccc12)C(=O)NCCc1ccccc1 (centres undefined) | 4.26% (inactive) | 
O=C(NCCCn1ccnc1)c1cc2c(s1)CCCC2 | -5.38% (inactive) | 
Cc1cccc(C)c1NC(=O)CS(=O)CC(=O)N1CCN(c2ccccc2)CC1 (centres undefined) | 2.84% (inactive) | 
CC1CCC(NS(=O)(=O)c2ccc3c(c2)CC(=O)N3)CC1 (centres undefined) | 5.85% (inactive) | 
Cn1c(N2CCOCC2)c(C=O)c2ccccc21 | -5.67% (inactive) | 
CCOc1ccccc1NC(=O)C1CCCN(S(=O)(=O)c2ccccc2)C1 (centres undefined) | 0.776% (inactive) | 
O=C(NCCN1CCOC1=O)C1CCC(=O)N(CCc2ccc(Cl)cc2)C1 (centres undefined) | -2.88% (inactive) | 
Cc1nn(C)c(Cl)c1CN1CCC(Oc2ccc(C(=O)N3CCCC3)cc2)CC1 | 4.04% (inactive) | 
O=C1CCC(C(=O)N2CCN(c3ccccc3Cl)CC2)CN1CC1CCCCC1 (centres undefined) | -0.943% (inactive) | 
COC(=O)c1cc(S(=O)(=O)Nc2ccc(C)c(F)c2)c[nH]1 | 5.77% (inactive) | 
O=C(CN1CCC(NC(=O)C2CC2)CC1)Nc1ccccc1[N+](=O)[O-] | 2.95% (inactive) | 
Cc1cccc(-n2ncc(Cl)c(Cl)c2=O)c1 | 0.435% (inactive) | 
CC(C)=CCN1CCN(Cc2cc3ccccc3[nH]2)CC1CCO (centres undefined) | 2.45% (inactive) | 
CCN(CC)c1ccc(C(=O)Nn2c(C)nc3ccccc3c2=O)cc1 | -3.36% (inactive) | 
CCOC(=O)[C@@H]1[C@H]2COc3ccc(Br)cc3[C@H]2N2C(=O)N(c3ccc(Cl)cc3)C(=O)[C@@]12C | -3.58% (inactive) | 
O=C(NCc1ccncc1)C(=O)NCC1OCCN1S(=O)(=O)c1ccc(Br)cc1 (centres undefined) | 11% (inactive) | 
O=C(CCS(=O)(=O)c1ccccc1)NC1CCCC1 | -6.29% (inactive) | 
CCOC(CNC(=O)C(=O)NCC(c1ccco1)N1CCN(c2ccc(OC)cc2)CC1)OCC (centres undefined) | -8.29% (inactive) | 
COc1ccc(S(=O)(=O)/N=C2\C=C(NS(=O)(=O)c3ccccc3)C(=O)c3ccccc32)cc1 |  | 25.1 µM (active)
Cc1ccc(NS(=O)(=O)c2ccc(-c3coc(C)n3)cc2)c(C)c1 | -1.43% (inactive) | 

SMILES | activity change, negative = inhibition | Potency
C[C@]12CC[C@@H]3c4ccc(O)cc4C[C@@H](CCCCCCCCCS(=O)CCCC(F)(F)C(F)(F)F)C3[C@@H]1CC[C@@H]2O (some centres undefined) | 5.98% (inactive) | 
O=C(Nc1nnc(S(=O)(=O)N2CCCCCC2)s1)c1cccc(Br)c1 | -14.9% (inactive) | 
COCC1CCN(C(=O)C2CCC(=O)N(CC3CCCCC3)C2)CC1 (centres undefined) | 22.3% (inactive) | 
COc1ccc(S(=O)(=O)Nc2c(C)n(C)n(-c3ccccc3)c2=O)cc1 | -7.65% (inactive) | 
Cc1ccc(S(=O)(=O)c2nc(-c3cccs3)oc2NCc2cccnc2)cc1 | 6.33% (inactive) | 
Cc1cccc(N(C)C(=O)CN2C(=O)COc3ccc(S(=O)(=O)N4CCCCCC4)cc32)c1 | -1.72% (inactive) | 
COc1ccc(CNc2cc(C)cc(C)c2)cc1OC | -3.72% (inactive) | 
CSc1ccccc1OCc1cc(C(=O)N2C[C@H]3CC[C@H]2C3)no1 | 4.47% (inactive) | 
COc1ccc(NS(=O)(=O)c2cc(C(=O)Nc3ccccc3C(=O)O)ccc2C)cc1 | -16.7% (inactive) | 
COc1ccc(-c2cc(=O)oc3cc(OCC(=O)N(C)C4CCS(=O)(=O)C4)ccc23)cc1 (centres undefined) | 0.391% (inactive) | 
O=C(c1cc2ccccc2o1)N1CCN(c2cccc(C(F)(F)F)c2)CC1 | 13.8% (inactive) | 
CCC(C)(C)n1nnnc1C(c1ccc(OC)c(OC)c1)N1CCN(C(=O)c2ccco2)CC1 (centres undefined) | 4.14% (inactive) | 
Cc1csc(NC(=O)CSc2nc(=O)cc(N)n2-c2ccc(F)cc2)n1 | 1.97% (inactive) | 
CC(=O)N(CC(O)CO)c1c(I)c(C(=O)NCC(O)CO)c(I)c(C(=O)NCC(O)CO)c1I (centres undefined) | 3.35% (inactive) | 
COc1cccc(CNC(=O)COc2cc(O)c3c(c2)OC(C)(C)CC3=O)c1 | 4.19% (inactive) | 
S=C(NCCC1=CCCCC1)Nc1ccccc1 | -18.3% (inactive) | 
Cc1ccc(CNC(=O)C(=O)c2cn(CC(=O)N3CCCC3)c3ccccc23)cc1 | 1.78% (inactive) | 
NC(=O)C(=O)N/N=C/c1ccc([N+](=O)[O-])o1 | -4.71% (inactive) | 
C=CC1(C)CC(=O)C2(O)C(C)(O1)C(OC(C)=O)C(O)C1C(C)(C)CCC(O)C12C (centres undefined) | 2.28% (inactive) | 
Cc1nn(C(C)(C)C)c(OC(=O)CC(C)C)c1S(=O)(=O)c1ccccc1 | -2.57% (inactive) | 
COc1cc(/C=C2/C(=O)NN(c3cccc(Cl)c3)C2=O)cc(Br)c1O | -14.9% (inactive) | 
O=C(Nc1cccc(C(F)(F)F)c1)c1cc(Br)cc(Br)c1O | -2.42% (inactive) | 
COc1ccccc1CCNC(=O)c1c(C)nn(CC(C)C)c1Cl | 2.36% (inactive) | 
Cc1cccc(NS(=O)(=O)c2ccc([N+](=O)[O-])cc2)n1 | 0.441% (inactive) | 
COc1ccc(C(=O)CCC(=O)Nc2cccnc2)c(OC)c1 | 24.3% (inactive) | 

SMILES | activity change, negative = inhibition | Potency
O=C(Cc1ccc(Cl)cc1)NC(=S)Nc1ccccc1O | 15% (inactive) | 
Cc1cccn2c(=O)c3cc(C(=O)NCCN4CCOCC4)c(=N)n(Cc4cccnc4)c3nc12 | 2.89% (inactive) | 
COc1ccc(N(CC(=O)Nc2cc(OC)cc(OC)c2)S(=O)(=O)c2c(C)n[nH]c2C)cc1 | -2.83% (inactive) | 
Cc1ccc(OCC(=O)Nc2ccc(C(=O)O)cc2NC(=O)COc2ccc(C)c(C)c2)cc1C | 16.9% (inactive) | 
CCc1nc2nc(C)c(NS(=O)(=O)c3ccc4c(c3)CCCC4)c(=O)n2[nH]1 | -9.81% (inactive) | 
O=C(CCn1nnc2ccccc21)OCC(=O)c1ccc([N+](=O)[O-])cc1 | -0.286% (inactive) | 
COc1ccccc1N1CCN(C(=O)c2cc(=O)c3cc(C)ccc3o2)CC1 | -8.72% (inactive) | 
CCOC(=O)Cn1c(O)c(N=NC(=O)CNC(=O)Cc2ccccc2)c2ccccc21 | -5.83% (inactive) | 
CC(=O)NC1CCN(CC(=O)Nc2nccs2)CC1 | 1.35% (inactive) | 
CCOc1cc(C(=O)O)ccc1OCCOc1ccccc1 | 3.09% (inactive) | 
CC(C)NC(=O)C(c1ccc(F)cc1)N(C(=O)CCC(=O)Nc1ccccn1)c1ccccc1F (centres undefined) | -3.67% (inactive) | 
Cc1ccc(NC(=O)CSc2nn3c(=O)c(C)nnc3s2)cc1Cl | 4.2% (inactive) | 
C[C@H](C(=O)CC(=O)OC(C)(C)C)[C@H](O)c1ccc(C(F)(F)F)cc1 | 5.01% (inactive) | 
O=C(NC1CCN(S(=O)(=O)c2ccc(F)cc2)CC1)c1ccccc1 | -1.5% (inactive) | 
Cc1ccc(CN(C)Cc2cc(=O)oc3cc(C)c(Cl)cc23)cc1 | 15.9% (inactive) | 
COc1ccc(CN2CCCC(N3CCc4ccccc4C3)C2)c(O)c1 (centres undefined) | -1.21% (inactive) | 
COc1ccc(OCCn2ccnc2C)cc1 | -0.496% (inactive) | 
Cc1cc(C)c2c(Cn3ccnc3)cc(=O)oc2c1 | 11.5% (inactive) | 
CCN1C(=NCC(C)C)N[C@@H](CCc2ccccc2)[C@H](C(=O)NCC(C)C)[C@H]1C |  | inactive
COc1ccc2nc(C)cc(Nc3cccc(C(=O)O)c3)c2c1 | -14.3% (inactive) | 
O=CN1CCN(C(=O)c2ccc(Br)o2)CC1 | 6.07% (inactive) | 
O=c1[nH]cnc(O)c1C(c1ccc(F)cc1)c1c(O)nc[nH]c1=O | -8.5% (inactive) | 
Cc1ccc(NC(=O)CSc2cccc3cccnc23)c(C)c1 | -0.728% (inactive) | 
CCCCC(=O)Nc1c2c(nn1-c1ccc([N+](=O)[O-])cc1)CS(=O)(=O)C2 | 21.7% (inactive) | 
